# Measurements from ChEMBL document CHEMBL1157539, “Thousands of chemical starting points for antimalarial lead identification” (Nature, 2010).
# Key:
# Format in all cases: functional
# Plasmodium falciparum [1] = assay: GSK_TCMDC: Inhibition of Plasmodium falciparum 3D7 in whole red blood cells, using parasite LDH activity as an index of growth. Test compounds present at 2uM
# Plasmodium falciparum [2] = assay: GSK_TCMDC: Inhibition of Plasmodium falciparum Dd2 in whole red blood cells, using parasite LDH activity as an index of growth. Test compounds present at 2uM
# HepG2 = assay: GSK_TCMDC: Percent inhibition of human HepG2 cell line. Test compounds present at 10uM.
Structure (SMILES),Inhibition (Plasmodium falciparum [1]) [%],Inhibition (Plasmodium falciparum [2]) [%],Inhibition (HepG2) [%]
COc1cccc(-c2ccc(O)c(CNCCc3cccc(F)c3)c2)n1,96,67,0
Cc1cccc(-c2ccc(NC(=O)C3CCN(Cc4cccc(O)c4)CC3)cc2)c1,92,64,21
O=C(Nc1cccc(-c2nn3ccccc3c2-c2ccnc(Nc3cccc(F)c3)n2)c1)c1c(F)ccc(F)c1F,96,73,33
OC(CNC1CCCCC1)Cn1c2ccc(Br)cc2c2cc(Br)ccc21 (stereo not given),98,100,10
Cc1ccc(NC(=O)c2ccc(CN3CCCN(CC4CCCCC4)CC3)cc2)cc1C.O=C(O)C(F)(F)F,86,32,38
CC(C)N1CCC(N(Cc2ccc(-c3ccc(Cl)cc3)cc2)C(=O)Cn2c(CCc3cccc(F)c3F)cc(=O)c3ccccc32)CC1.O=C(O)C(O)C(O)C(=O)O,96,73,62
Cl.N#Cc1ccc2c(c1)CN(CCC1CCC(NC(=O)c3cc4cc(OC(F)(F)F)ccc4[nH]3)CC1)CC2 (stereo not given),100,19,4
CCN(CC)CCN(CCCc1ccc(-c2ccc(C(F)(F)F)cc2)cc1)C(=O)Cn1c(CCc2cccc(F)c2F)nc(=O)c2c1CCC2.O=C(O)C(O)C(O)C(=O)O,92,27,38
NC(=S)Cc1ccc2c(c1)OCO2,96,0,43
CC(C)C[C@@H](NC(=O)OC(C)(C)C)C(=O)Nc1ccc(Cc2ccc(NC(=O)[C@@H](CC(C)C)NC(=O)OC(C)(C)C)cc2)cc1,96,96,8
O=C(CN1CCCCC1)Nc1ccc(Nc2nccc(NCC(O)c3ccccc3)n2)cc1 (stereo not given),100,95,62
O=C(Nc1cccc(CN2CCN(C(=O)c3cccc(Cl)c3)CC2)c1)c1cccs1.O=C(O)C(F)(F)F,94,94,17
CN(C)Cc1cccc2nc(-c3csc(Cc4cc(Cl)ccc4OCc4ccccc4)n3)[nH]c12,100,77,14
Cc1cccc2nc(-c3ccc(-c4cccc(NC(=O)C(C)CN(C)C)c4)s3)[nH]c12 (stereo not given),92,69,12
O=C(NCCCCCN1CCC(c2ccc(O)cc2)CC1)c1ccc(-c2ccccc2)cc1,92,0,28
CCNc1cc(C(=O)N[C@@H](Cc2ccccc2)[C@H](O)CNC(C)C)cc(N2CC(c3ccccc3)CCS2(=O)=O)c1 (stereo not given in full),98,99,0
COc1ccc(-c2ccc3c(-c4cccc(S(C)(=O)=O)c4)cnc(N)c3c2)cc1,89,12,41
Cl.N=C(NC1CC1)c1ccc2[nH]c(CCCCCc3nc4cc(C(=N)NC5CC5)ccc4[nH]3)nc2c1,89,72,0
Br.CCCCCCn1c2c(c(=N)c3c1CCC3)CCCC2,99,76,31
CC(C)CNCc1cccc(-c2ccc(CN(C(=O)NCCc3ccccc3)C3CCN(Cc4ccccc4)CC3)cc2)c1.O=C(O)C(F)(F)F,98,47,99

Structure (SMILES),Inhibition (Plasmodium falciparum [1]) [%],Inhibition (Plasmodium falciparum [2]) [%],Inhibition (HepG2) [%]
Cc1cccc(/C=C/C(=O)NC2CCC(N3CCC(c4ccccc4C)CC3)CC2)c1 (stereo not given),92,20,67
O=C(NOCc1ccccc1)c1cc(Cl)ccc1O,83,0,2
O=C(O)C(F)(F)F.O=[N+]([O-])c1cccc(CNCC2CCN(Cc3ccc4ccccc4c3)CC2)c1,100,42,18
Cc1nc(N/C(N)=N/C(=O)NC2CCCCC2)nc2ccccc12,95,99,21
CCCNCc1ccc(-c2ccc(CN(CCOC)C(=O)c3cscn3)cc2)nc1.O=C(O)C(F)(F)F,99,16,13
CN(C)CCCOc1cccc(CCNCc2cccc(Oc3ccc(Cl)cc3)c2)c1.O=C(O)C(F)(F)F,93,67,72
CC(C)(CNC(=O)C1CCN(CCOc2ccc(F)c(F)c2)CC1)c1nc(-c2ccc(Cl)c(O)c2)c(-c2ccncc2)[nH]1.Cl,100,19,41
Cc1ccc(-c2ccc(NC(=O)N3CCc4cc(Br)c(N5CCN(C)CC5)cc43)cc2)cn1,80,16,86
Cc1cc(C(=O)Nc2ccc3c(c2)CCN3C2CCN(Cc3ccc(O)cc3)C2)no1 (stereo not given),95,86,3
N=c1c(C(=O)NCc2ccccc2)cc2c(=O)n3ccccc3nc2n1CCc1ccccc1,99,25,5
CCO[C@H]1CN[C@H](C#Cc2cc3c(Nc4ccc(OCc5cccc(F)c5)c(Cl)c4)ncnc3s2)C1.O=C(O)C(F)(F)F,100,37,8
COc1cccc(CC(=O)N2CCC(n3c(C)nc4ccc(C)cc43)CC2)c1,100,99,1
Cn1ccnc1CNC(=O)c1ccc(-c2ccc(-c3nc4cc(C(F)(F)F)ccc4[nH]3)s2)cc1,100,43,40
O=C(NCc1ccc(Cl)c(Cl)c1)c1ccc(-c2nc3ccc(F)cc3[nH]2)cc1,93,9,0
NC(=O)c1ccccc1Nc1nc(Nc2cc[nH]n2)ncc1Cl,96,93,67
CN(CCCc1c[nH]c2ccccc12)CC1CCN(C(=O)/C=C/c2ccc(Cl)c(Cl)c2)CC1,99,25,37
Cc1ccc(CON2C(N)=NC(N)=NC23CCCCC3)c2ccccc12.Cl,98,56,57
O=C(Nc1ccc(Br)cc1)N(CCN1CCOCC1)CC(O)COCc1ccc(F)cc1.O=C(O)C(F)(F)F (stereo not given),90,3,5
O=C(Nc1ccc(C(F)(F)F)cc1)NC1CCN(CCCCCNC(=O)C2CC2c2ccc(Cl)c(Cl)c2)CC1 (stereo not given),100,45,41
COc1cc2nccc(Nc3ccc(OCc4ccccc4)cc3)c2cc1OC,100,99,35

Structure (SMILES),Inhibition (Plasmodium falciparum [1]) [%],Inhibition (Plasmodium falciparum [2]) [%],Inhibition (HepG2) [%]
N#Cc1ccc(NC(=O)Nc2ccc(OC(F)(F)F)cc2)cc1,98,91,43
Cc1nccc2c(NC(=O)N[C@@H]3CCN(c4ncc(C(F)(F)F)cc4Br)C3)cccc12.Cl,96,27,21
COc1ccc2nccc([C@@H](O)CN3CCC(NS(=O)(=O)c4cc(Br)c(Br)s4)CC3)c2c1,92,36,14
Cc1ccccc1NC(=S)NC1CCN(CCCCCNC(=O)/C=C/c2ccc(Cl)c(Cl)c2)CC1,99,7,14
CCOC(=O)c1ccc(OCCCCCCOc2ccc(Br)cc2)cc1,98,0,12
CCS[C@@H]1O[C@H](COC(=O)c2ccccc2)[C@H](OC(=O)c2ccccc2)[C@H](OC(=O)c2ccccc2)[C@H]1OC(=O)c1ccccc1,98,52,4
Cc1cccc(CNc2nc(C)cc(NCCC(=O)NCCOc3ccccc3)n2)c1.O=C(O)C(F)(F)F,98,14,18
Cl.c1ccc2c(NCCCCCCCCNc3ccnc4ccccc34)ccnc2c1,100,35,57
CC(C)c1ccc(NC(=O)NC2CCN(CCCCCNC(=O)/C=C/c3ccc(Cl)c(Cl)c3)CC2)cc1,100,19,0
CN(C)CCNc1ncnc2c1[nH]c1ccc(Br)cc12,100,7,2
CCc1ccc(C2CCN(CCCCNC(=O)c3ccc(-c4ccc(C#N)cc4)cc3)CC2)c(OCCO)c1.Cl,94,61,24
CCCNC(=O)C1Cc2c([nH]c3cc(Br)ccc23)C2(CCN(CCc3ccccc3)CC2)N1 (stereo not given),92,26,15
CC(C)CN1C(=O)c2ccc(C(=O)Nc3nccs3)cc2C1=O,89,0,3
Cc1ccc(NC(=O)c2ccc(N3CCC(c4ccccc4C)CC3)nc2)cc1.O=C(O)C(F)(F)F,83,72,49
COc1cc2ncnc(Nc3ccc(OCc4ccccc4)c(C(F)(F)F)c3)c2cc1OC.Cl,100,78,8
CC(=O)c1cccc(Nc2nc3ccc(OCc4cc(Cl)cc(Cl)c4)c(C#N)c3[nH]2)c1,86,45,29
Clc1cccc(C=NNc2nc(=Nc3ccccc3)[nH]c(=Nc3ccccc3)[nH]2)c1,92,15,0
CC(C)c1ccc(NS(=O)(=O)c2cccc(C(=O)NC3CCN(CC4CCCCC4)CC3)c2)cc1.O=C(O)C(F)(F)F,93,69,71
Fc1ccc2[nH]c(-c3cccc(-c4cccc(CNCc5cnn(-c6ccccc6)n5)c4)c3)nc2c1.O=C(O)C(F)(F)F,91,57,18
O=C(Nc1ccc(Cn2ncc(N3CCCNCC3)c(Cl)c2=O)cc1)Nc1ccc(C(F)(F)F)cc1.O=C(O)C(F)(F)F,90,58,12
